Shown are actives, neighbours in structure and some others; about 11% of the full set was active somewhere.
L3MBTL1 block – qHTS Assay for the Inhibitors of L3MBTL1. Lethal(3)malignant brain tumor-like protein 1 (Homo sapiens), Q9Y468. AlphaScreen L3MBTL1–H3K9me1 peptide binding. Potency, µM (titrated, usually from 57.1 µM), for inactives: at the highest dose activity, negative = inhibition, actives largely listed as inhibitors. 230,000 compounds, 0.66% hits; also: % is scaled to controls: 0 for no effect and ±100 for the full control effect; nearly all actives have a fitted effect of over 60% in size
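First, the protein-peptide complex forms for 30 min at room temperature (L3MBTL1 50 nM, biotinylated H3K9me1 peptide 75 nM). Next, compounds are pin-transferred and incubated 30 min. Finally, AlphaScreen beads are added and read after 30 min.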
JMJD2A Tudor inh – qHTS Assay for Inhibitors of JMJD2A-Tudor Domain | Lysine-specific demethylase 4A (Homo sapiens), O75164 | AlphaScreen JMJD2A-Tudor / H3K4me3 peptide binding | Potency, µM (titrated, usually from 114 µM), without a hit: top-dose activity change, negative = inhibition, actives largely listed as inhibitors | 390,000 compounds, 4.4% hits; also: % is scaled to controls: 0 for no effect and ±100 for the full control effect; nearly all actives have a fitted effect of over 50% in size
Target sequence (O75164 whole entry, looked up, the tested form may be a part): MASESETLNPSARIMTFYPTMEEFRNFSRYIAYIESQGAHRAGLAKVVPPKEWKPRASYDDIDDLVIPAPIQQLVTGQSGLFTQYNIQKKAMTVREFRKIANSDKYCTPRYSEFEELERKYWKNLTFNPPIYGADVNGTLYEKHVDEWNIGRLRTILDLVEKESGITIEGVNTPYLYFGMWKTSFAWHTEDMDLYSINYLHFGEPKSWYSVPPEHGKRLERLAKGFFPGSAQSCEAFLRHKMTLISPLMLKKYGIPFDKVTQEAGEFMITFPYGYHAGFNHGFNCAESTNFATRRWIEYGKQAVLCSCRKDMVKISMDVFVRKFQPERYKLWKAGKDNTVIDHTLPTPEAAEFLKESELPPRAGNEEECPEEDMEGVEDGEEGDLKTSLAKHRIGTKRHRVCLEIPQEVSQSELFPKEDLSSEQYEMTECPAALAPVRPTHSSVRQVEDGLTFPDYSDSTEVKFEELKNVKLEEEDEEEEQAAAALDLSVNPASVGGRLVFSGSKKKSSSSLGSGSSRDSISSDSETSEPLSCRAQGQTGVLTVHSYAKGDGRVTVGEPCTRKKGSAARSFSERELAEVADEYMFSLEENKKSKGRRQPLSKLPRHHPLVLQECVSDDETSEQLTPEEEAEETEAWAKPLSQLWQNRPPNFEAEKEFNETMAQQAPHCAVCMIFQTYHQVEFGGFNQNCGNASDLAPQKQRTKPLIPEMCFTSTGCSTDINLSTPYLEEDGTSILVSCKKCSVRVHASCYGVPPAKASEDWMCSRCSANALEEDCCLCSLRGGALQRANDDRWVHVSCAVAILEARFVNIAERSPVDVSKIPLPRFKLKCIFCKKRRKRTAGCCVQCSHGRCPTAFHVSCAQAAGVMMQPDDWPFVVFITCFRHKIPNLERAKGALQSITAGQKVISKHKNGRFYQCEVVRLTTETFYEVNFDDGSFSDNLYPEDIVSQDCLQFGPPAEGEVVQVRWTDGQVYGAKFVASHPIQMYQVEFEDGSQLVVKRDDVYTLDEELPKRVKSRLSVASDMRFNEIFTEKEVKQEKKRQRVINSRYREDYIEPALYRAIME
G9a inh – qHTS Assay for Inhibitors of Histone Lysine Methyltransferase G9a. 350,000 compounds, 8.8% hits. G9a H3K9 monomethylation, AlphaScreen, 2 h. Histone-lysine N-methyltransferase EHMT2 (Homo sapiens), Q96KQ7. Potency, µM (series often up to 102 µM), for the others: at the top dose activity, negative = inhibition, usual class: inhibitors; also: % is scaled to controls: 0 for no effect and ±100 for the full control effect; nearly all actives have a fitted effect of over 75% in size
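Step 1: enzyme (final 20 nM) with compound, 15 min RT. Step 2: substrate peptide 500 nM and SAM 20 uM, 2 h RT. Step 3: anti-H3K9me1 antibody and AlphaScreen beads, 10 min, then plate read.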
HP1b chromo inh – HTS for Inhibitors of HP1-beta Chromodomain Interactions with Methylated Histone Tails | Potency, µM (series often up to 114 µM), without a hit: at the top dose activity change, negative = inhibition, actives largely listed as inhibitors | AlphaScreen HP1-beta / biotin-H3K9me3 peptide binding | 390,000 compounds, 0.56% hits | Chromobox protein homolog 1 (Homo sapiens), P83916 | AID 540317, 2011; also: nearly all actives have a fitted effect of over 70% in size
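HP1-beta protein (50 nM final) preincubated 30 min at room temperature with biotinylated H3(1-18)K9me3 peptide (50 nM) in PBS pH 7.4, 0.01% Tween-20, then compound added for 30 min. AlphaScreen streptavidin donor/nickel chelate acceptor beads (10 ug/mL final), 30 min dark, luminescence read.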
BAZ2B block – qHTS Assay for Inhibitors of BAZ2B | AID 504333, 2011 | Potency, µM (titrated, usually from 114 µM), for the others: top-dose activity change, negative = inhibition, actives largely listed as inhibitors | Bromodomain adjacent to zinc finger domain protein 2B (Homo sapiens), Q9UIF8 | 360,000 compounds, 4.4% hits | AlphaScreen BAZ2B-H3K14Ac peptide displacement; also: % is scaled to controls: 0 for no effect and ±100 for the full control effect; nearly all actives have a fitted effect of over 60% in size
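Multi-concentration screen (max 110 uM) measuring displacement of acetylated histone H3 peptide from BAZ2B by AlphaScreen, using 50 nM protein, 50 nM peptide and 10 ug/mL streptavidin donor plus Ni-chelate acceptor beads.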
* hit, by the source's call; u = inconclusive; x = not tested or not shown; ! = not active in a repeat; [ ] = another dose, or the depositor's remark. Calls follow the shape of the dose curve; as a rule, active = well fitted inhibition curve with a large enough effect; inconclusive = small, poorly fitted or top-dose-only effect; inactive = no such curve, though single readings can be large or run the other way. Potency is read from the fitted curve at half-maximal effect.

SMILES | L3MBTL1 block | JMJD2A Tudor inh | G9a inh | HP1b chromo inh | BAZ2B block
O=C(CN1C(=O)C2(SCC(=O)N2c2ccccc2)c2ccccc21)Nc1ccccc1C(F)(F)F (configuration not stated) | x | -17% | -6%[59 µM] | 19% | 2%[57.1 µM]
COc1ccccc1C(=O)NCC(=O)NCc1cc(=O)n(C)c(=O)n1C | x | -11% | -3% | 23% | -2%
Cn1cnc2cc(NCc3cccs3)ccc21 | x | -34% | u | 1% | -30%
CC(=O)NCCc1c[nH]c2ccc(O)cc12 | x | -9% | 11µM*! | 35% | x
CN1CC(=O)NC1=NC(=O)c1cc(F)c(F)cc1Cl | 4% | -24% | 32µM* | 17% | u
CCOC(=O)N1CCN(C(=O)c2cn(CC)c3cc(N4CCN(C)CC4)c(F)cc3c2=O)CC1 | 23%[11.4 µM] | x | 14µM* | x | -26%
CCC(=O)N1CCc2cc(S(=O)(=O)NCCC(=O)Nc3ccc(OC)c(Cl)c3)ccc21 | x | -7% | -3%[59 µM] | 35% | x
Clc1ccccc1CSc1nc(NCCc2ccccc2)c2ccccc2n1 | x | 8% | 3%[59 µM] | 39% | 11%
COc1ccc(/C=C2/SC(=S)N(NS(=O)(=O)c3ccccc3)C2=O)cc1 | x | u | u | 1% | -28%
CCOc1ccc(NC(=O)c2oc3ccccc3c2NC(=O)c2ccc(OC)cc2OC)cc1 | x | -7% | -26%[59 µM] | 59% | -27%
CCN1CCN(c2ncc3c(n2)CCN(Cc2cc(F)cc(F)c2)C3)CC1 | x | 79µM* | u | -5% | 50µM*
Cc1ccc(SCCN2CCN(C)CC2)cc1 | -2% | -13% | 50µM* | 15% | -25%
CCCOC(=O)CSc1nnc(-c2ccccc2)o1 | x | 23% | -3%[59 µM] | 52% | 25%
CCCOc1cccc(C2c3c(-c4ccccc4O)n[nH]c3C(=O)N2Cc2ccco2)c1 (configuration not stated) | x | u | -35%[59 µM] | -1% | u
Cc1cc(C(=O)CN2C(=O)C(=O)N(Cc3ccccc3)C2=O)c(C)n1CC1COc2ccccc2O1 (configuration not stated) | 3% | -23% | -2% | 12% | -13%
Nc1ccc(O)cc1C(=O)OCC(=O)C12CC3CC(CC(C3)C1)C2 | u | u | 32µM* | -19% | 50µM*
COc1ccc(S(=O)(=O)N2CCOCC2)cc1NC(=O)CCNC(=O)c1ccc(Br)cc1 | -9% | -14% | 16µM* | 8% | 1%
COc1ccc(C)cc1NC(=O)C(=O)NCC(c1cccnc1)N1CCc2ccccc21 (configuration not stated) | x | -15% | -29%[59 µM] | 3% | -3%
O=[S+]([O-])([O-])c1ccc2c(c1)cc([S+](=O)([O-])[O-])c1nn(-c3ccc(/C=C/c4ccc(-n5nc6c([S+](=O)([O-])[O-])cc7cc([S+](=O)([O-])[O-])ccc7c6n5)cc4[S+](=O)([O-])[O-])c([S+](=O)([O-])[O-])c3)nc12 | x | 56µM* | x | -22% | x
CC1=C(C(=O)Nc2ccccc2)C(c2ccncc2)n2nc(SCc3ccccc3Cl)nc2N1 (configuration not stated) | x | -14% | 8%[59 µM] | 36% | 6%
COc1ccc(-c2n[nH]c(=S)n2-c2cc(OC)ccc2OC)cc1 | x | 10µM* | 2.8µM* | -11% | -16%
Cc1ccc(N=Cc2c(O)n(-c3ccc4c(c3)OCO4)c(=O)c3ccccc23)cc1 | x | -1% | 6%[12.7 µM] | 8% | -7%
O=C(CSC1=NS(=O)(=O)c2cc(Cl)ccc2N1)c1ccc(Cl)cc1 | -5% | -11% | 56µM* | 44% | -9%
COCCNC(=O)c1ccc(C)c(S(=O)(=O)Nc2ccc(C)cc2)c1 | x | -4% | 79µM* | 24% | 8%
Cc1ccc(CN2CCN(/N=C/c3ccc(O)c(O)c3)CC2)cc1 | u | 22µM* | x | 20µM* | 50µM*
SMILES | L3MBTL1 block | JMJD2A Tudor inh | G9a inh | HP1b chromo inh | BAZ2B block
COc1ccc(NS(=O)(=O)c2ccc3c(c2)CC(C)N3C(C)=O)c(OC)c1 (configuration not stated) | x | 5% | -2%[59 µM] | 54% | 2%
CC(=O)N1CCC2(CC1)C/C(=N\NC(=S)Nc1ccccc1C)c1cc(O)ccc1O2 | x | u | 32µM* | u | -31%
NC(=S)c1ccc[n+]([C@@H]2O[C@@H](COP(=O)([O-])OP(=O)(O)OC[C@H]3O[C@@H](n4cnc5c(N)ncnc54)[C@H](OP(=O)(O)O)[C@H]3O)C(O)C2O)c1 (some centres not stated) | x | x | 18µM* | x | x
CCCNS(=O)(=O)c1cc2c3c(c1)CCN3C(=O)CC2 | x | -16% | 12% | 17% | 1%
COc1ccc([N+](=O)[O-])cc1/C=N/NC(=O)Cc1ccccc1 | 0% | -25% | 20% | 25% | 0%
CCC(C)c1ccccc1NC(=O)CN(C)CCOc1ccc(Cl)cc1 (configuration not stated) | x | 44% | 4% | 106% | 20%
N=C1/C(=C/c2coc3ccccc3c2=O)C(=O)N=C2SC(c3ccco3)=NN12 | u | u | x | -33% | 71µM*
O=C(O)c1cc([N+](=O)[O-])c(NCCC2=CCCCC2)c([N+](=O)[O-])c1 | x | -32% | 50µM* | -4% | -27%
CCCCNC(=O)c1sc(=S)n(-c2ccccc2OC)c1N | -15% | -30% | 16µM* | u | -34%
CC(C(=O)O)n1nc2ccccc2n1 (configuration not stated) | 4% | -23% | -44%[59 µM] | 26% | u
CCN1Cc2c(/C=C/c3ccccc3)nc3ccc(OC)cc3c2N(c2cccc(Cl)c2)C1 | -25% | -26% | 13µM* | 36% | u
O=[N+]([O-])c1ccc(N/N=C\c2cccn2-c2ccccc2)nc1 | u | 40µM* | u | u | u
COc1ccc(OCC(=O)NC(=S)NNC(=O)COc2ccc(Br)cc2Cl)cc1 | 5% | 8.9µM* | 1.6µM* | u | -8%
CCOc1cccc2sc(N(CCN(C)C)C(=O)c3ccc(Br)s3)nc12 | x | -6% | 10%[59 µM] | 39% | -2%
COc1ccc(NC(=O)c2ccc(-c3ccc(-c4noc(C)n4)cc3C)cc2)cc1N1CCN(C)CC1 | -18% | 45µM* | 25µM* | u | 35µM*
COc1ccc(N2C(=S)N(C(=O)c3ccccc3)C(=Nc3ccccc3)C2=Nc2ccccc2)cc1 | x | u | x | -53% | x
CN1CCC(N(C)CC(=O)Nc2ccc3c(c2)OC(F)(F)O3)CC1 | -18% | 2µM* | x | u | 45µM*
Cc1c(NC(=O)CN2CCN(c3ccc(O)cc3)CC2)c(=O)n(-c2ccccc2)n1C | -6% | 28µM* | 6.3µM* | u | x
COCCNC(=S)N/N=C/c1ccc(N2CCOCC2)cc1 | -5% | -24% | 7%[59 µM] | 31% | -39%
O=C(c1cccc(Cl)c1)N1CCn2c1nc1ccccc12 | -1% | -7% | 19% | 11% | -14%
CCOc1ccc(NC(=O)CSc2nnc3c(n2)[nH]c2ccc(S(=O)(=O)N(C)C)cc23)cc1 | x | u | x | -2% | x
CC(=O)Nc1ccc(S(=O)(=O)NNC(=O)COc2ccc(C)cc2)cc1 | u | -11% | -4%[59 µM] | 14% | -25%
